Data from ChEMBL document CHEMBL1961873, “Compounds: GSK PKIS; Assays: Nanosyn kinase panel” (2012).

How the values were obtained:
[1] = target: Sphingosine kinase 1 (Homo sapiens) (UniProt Q9NYA1); settings: at 1 µM;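 further: mean SPHK1 inhibition value reported from the GSK PKIS kinase panel screen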
[2] = target: T1, Sphingosine kinase 2 (Homo sapiens) (UniProt Q9NRA0); settings: at 0.1 µM
T1 sequence (whole entry): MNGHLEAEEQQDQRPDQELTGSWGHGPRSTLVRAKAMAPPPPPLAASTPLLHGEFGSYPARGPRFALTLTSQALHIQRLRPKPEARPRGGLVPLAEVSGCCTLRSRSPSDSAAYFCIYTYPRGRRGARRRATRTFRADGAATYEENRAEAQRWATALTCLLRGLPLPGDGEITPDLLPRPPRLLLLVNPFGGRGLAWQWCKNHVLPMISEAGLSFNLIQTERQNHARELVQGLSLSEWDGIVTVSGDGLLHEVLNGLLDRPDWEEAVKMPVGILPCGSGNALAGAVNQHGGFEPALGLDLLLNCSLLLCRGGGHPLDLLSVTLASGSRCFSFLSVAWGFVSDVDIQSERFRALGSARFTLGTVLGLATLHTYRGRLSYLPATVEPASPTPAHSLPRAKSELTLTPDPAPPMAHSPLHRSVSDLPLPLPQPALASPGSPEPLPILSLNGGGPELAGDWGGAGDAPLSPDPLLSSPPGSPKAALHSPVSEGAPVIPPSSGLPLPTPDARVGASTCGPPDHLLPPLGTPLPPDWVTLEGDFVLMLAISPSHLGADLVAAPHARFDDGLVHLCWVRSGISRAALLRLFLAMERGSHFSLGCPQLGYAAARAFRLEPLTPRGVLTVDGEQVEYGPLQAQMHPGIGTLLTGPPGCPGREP

[3] = target: T1, Sphingosine kinase 2 (Homo sapiens); settings: at 1 µM
[4] = target: Casein kinase II subunit alpha (Homo sapiens) (UniProt P68400); settings: at 0.1 µM
[5] = target: Casein kinase II subunit alpha (Homo sapiens) (UniProt P68400); settings: at 1 µM
[6] = target: T2, Inhibitor of nuclear factor kappa-B kinase subunit alpha (Homo sapiens) (UniProt O15111); settings: at 0.1 µM
T2 sequence (whole entry): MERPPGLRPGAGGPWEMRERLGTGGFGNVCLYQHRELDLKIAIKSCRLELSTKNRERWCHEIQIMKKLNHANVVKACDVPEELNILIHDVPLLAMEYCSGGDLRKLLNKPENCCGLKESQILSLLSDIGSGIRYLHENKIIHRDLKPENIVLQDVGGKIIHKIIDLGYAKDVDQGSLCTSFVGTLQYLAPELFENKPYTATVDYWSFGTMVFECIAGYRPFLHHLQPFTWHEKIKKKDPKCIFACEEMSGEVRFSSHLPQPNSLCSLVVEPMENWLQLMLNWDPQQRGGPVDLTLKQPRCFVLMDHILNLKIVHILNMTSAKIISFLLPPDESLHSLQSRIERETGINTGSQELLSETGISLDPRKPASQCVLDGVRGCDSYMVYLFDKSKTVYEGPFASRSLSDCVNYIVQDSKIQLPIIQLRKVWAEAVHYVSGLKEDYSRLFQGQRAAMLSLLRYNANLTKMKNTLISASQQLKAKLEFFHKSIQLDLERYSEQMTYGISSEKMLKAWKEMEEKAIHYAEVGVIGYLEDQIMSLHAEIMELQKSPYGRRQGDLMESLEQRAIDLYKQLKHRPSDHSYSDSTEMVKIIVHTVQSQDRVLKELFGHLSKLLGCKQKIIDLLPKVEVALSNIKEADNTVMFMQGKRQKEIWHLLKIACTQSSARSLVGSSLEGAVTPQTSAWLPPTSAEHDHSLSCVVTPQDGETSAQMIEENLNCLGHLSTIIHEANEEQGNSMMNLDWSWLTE

[7] = target: T2, Inhibitor of nuclear factor kappa-B kinase subunit alpha (Homo sapiens); settings: at 1 µM
[8] = target: T3, Inhibitor of nuclear factor kappa-B kinase subunit beta (Homo sapiens) (UniProt O14920); settings: at 0.1 µM
T3 sequence (whole entry): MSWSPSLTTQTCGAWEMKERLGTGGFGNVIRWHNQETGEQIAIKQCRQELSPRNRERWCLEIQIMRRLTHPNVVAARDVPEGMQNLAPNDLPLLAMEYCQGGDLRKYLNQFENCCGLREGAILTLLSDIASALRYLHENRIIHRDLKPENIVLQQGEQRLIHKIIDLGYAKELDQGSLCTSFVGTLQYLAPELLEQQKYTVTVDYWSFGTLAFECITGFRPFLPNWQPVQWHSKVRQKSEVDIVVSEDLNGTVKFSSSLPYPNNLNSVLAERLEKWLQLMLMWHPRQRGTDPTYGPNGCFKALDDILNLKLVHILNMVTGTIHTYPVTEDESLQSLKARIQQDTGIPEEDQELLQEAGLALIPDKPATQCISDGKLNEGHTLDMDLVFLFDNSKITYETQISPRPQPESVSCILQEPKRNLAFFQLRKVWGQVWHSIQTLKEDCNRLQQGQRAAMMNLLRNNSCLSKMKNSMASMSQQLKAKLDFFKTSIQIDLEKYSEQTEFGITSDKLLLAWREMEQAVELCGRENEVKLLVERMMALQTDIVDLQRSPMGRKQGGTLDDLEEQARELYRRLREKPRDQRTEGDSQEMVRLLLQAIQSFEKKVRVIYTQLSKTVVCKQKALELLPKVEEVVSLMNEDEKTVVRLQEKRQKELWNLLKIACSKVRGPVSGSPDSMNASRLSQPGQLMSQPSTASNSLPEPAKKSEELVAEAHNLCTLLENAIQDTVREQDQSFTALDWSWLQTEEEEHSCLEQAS

[9] = target: T3, Inhibitor of nuclear factor kappa-B kinase subunit beta (Homo sapiens); settings: at 1 µM
[10] = target: T4, Inhibitor of nuclear factor kappa-B kinase subunit epsilon (Homo sapiens) (UniProt Q14164); settings: at 0.1 µM
T4 sequence (whole entry): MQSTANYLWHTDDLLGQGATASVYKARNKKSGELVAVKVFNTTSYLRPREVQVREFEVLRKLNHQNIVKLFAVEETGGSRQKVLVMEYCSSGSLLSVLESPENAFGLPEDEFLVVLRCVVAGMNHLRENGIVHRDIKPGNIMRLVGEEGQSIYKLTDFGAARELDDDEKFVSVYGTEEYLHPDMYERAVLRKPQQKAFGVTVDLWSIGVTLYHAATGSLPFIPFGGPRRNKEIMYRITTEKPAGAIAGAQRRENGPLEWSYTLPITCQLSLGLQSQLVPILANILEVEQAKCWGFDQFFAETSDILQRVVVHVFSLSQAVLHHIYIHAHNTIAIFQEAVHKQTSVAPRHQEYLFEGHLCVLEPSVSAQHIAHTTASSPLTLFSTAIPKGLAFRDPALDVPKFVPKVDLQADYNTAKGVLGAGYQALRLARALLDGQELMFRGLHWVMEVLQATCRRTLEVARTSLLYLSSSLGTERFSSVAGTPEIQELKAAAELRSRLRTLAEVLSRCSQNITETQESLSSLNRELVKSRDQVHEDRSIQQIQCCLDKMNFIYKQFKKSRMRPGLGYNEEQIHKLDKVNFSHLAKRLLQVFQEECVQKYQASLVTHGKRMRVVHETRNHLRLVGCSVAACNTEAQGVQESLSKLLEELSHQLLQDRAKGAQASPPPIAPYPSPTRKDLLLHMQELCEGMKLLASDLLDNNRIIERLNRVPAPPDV

[11] = target: T4, Inhibitor of nuclear factor kappa-B kinase subunit epsilon (Homo sapiens); settings: at 1 µM
[12] = target: T5, Serine/threonine-protein kinase Nek1 (Homo sapiens) (UniProt Q96PY6); settings: at 0.1 µM
T5 sequence (whole entry): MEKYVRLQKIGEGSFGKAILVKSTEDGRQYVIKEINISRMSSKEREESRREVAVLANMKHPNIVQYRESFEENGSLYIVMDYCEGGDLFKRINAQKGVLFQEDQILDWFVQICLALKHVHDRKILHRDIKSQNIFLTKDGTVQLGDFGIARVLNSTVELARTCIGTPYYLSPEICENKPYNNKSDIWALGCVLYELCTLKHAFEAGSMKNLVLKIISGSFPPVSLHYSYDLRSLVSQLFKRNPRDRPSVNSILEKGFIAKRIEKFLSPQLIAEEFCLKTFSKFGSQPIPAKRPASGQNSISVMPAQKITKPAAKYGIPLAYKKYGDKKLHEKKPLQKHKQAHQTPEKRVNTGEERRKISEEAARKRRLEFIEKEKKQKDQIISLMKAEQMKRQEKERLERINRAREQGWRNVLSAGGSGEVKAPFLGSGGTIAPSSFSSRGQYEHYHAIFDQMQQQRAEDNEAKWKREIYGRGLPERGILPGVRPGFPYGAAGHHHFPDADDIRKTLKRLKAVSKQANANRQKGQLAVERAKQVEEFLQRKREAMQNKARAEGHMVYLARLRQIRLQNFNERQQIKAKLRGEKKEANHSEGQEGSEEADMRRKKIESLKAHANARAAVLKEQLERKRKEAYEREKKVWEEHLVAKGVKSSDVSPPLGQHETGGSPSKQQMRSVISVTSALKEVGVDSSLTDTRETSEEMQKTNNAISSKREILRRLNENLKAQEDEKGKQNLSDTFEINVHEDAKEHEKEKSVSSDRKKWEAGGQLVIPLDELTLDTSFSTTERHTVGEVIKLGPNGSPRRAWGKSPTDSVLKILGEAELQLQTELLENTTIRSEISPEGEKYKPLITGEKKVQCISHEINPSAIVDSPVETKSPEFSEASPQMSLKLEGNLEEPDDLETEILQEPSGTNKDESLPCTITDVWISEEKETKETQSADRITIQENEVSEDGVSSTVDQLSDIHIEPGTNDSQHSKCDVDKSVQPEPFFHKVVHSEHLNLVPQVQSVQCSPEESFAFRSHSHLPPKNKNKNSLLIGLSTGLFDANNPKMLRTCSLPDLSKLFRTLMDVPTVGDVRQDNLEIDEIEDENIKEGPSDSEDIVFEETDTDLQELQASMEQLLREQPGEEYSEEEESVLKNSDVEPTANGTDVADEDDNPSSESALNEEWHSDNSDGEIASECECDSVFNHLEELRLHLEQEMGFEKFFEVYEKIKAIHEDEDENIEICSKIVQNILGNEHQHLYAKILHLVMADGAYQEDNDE

[13] = target: T5, Serine/threonine-protein kinase Nek1 (Homo sapiens); settings: at 1 µM
[14] = target: T6, Serine/threonine-protein kinase Nek2 (Homo sapiens) (UniProt P51955); settings: at 0.1 µM
T6 sequence (whole entry): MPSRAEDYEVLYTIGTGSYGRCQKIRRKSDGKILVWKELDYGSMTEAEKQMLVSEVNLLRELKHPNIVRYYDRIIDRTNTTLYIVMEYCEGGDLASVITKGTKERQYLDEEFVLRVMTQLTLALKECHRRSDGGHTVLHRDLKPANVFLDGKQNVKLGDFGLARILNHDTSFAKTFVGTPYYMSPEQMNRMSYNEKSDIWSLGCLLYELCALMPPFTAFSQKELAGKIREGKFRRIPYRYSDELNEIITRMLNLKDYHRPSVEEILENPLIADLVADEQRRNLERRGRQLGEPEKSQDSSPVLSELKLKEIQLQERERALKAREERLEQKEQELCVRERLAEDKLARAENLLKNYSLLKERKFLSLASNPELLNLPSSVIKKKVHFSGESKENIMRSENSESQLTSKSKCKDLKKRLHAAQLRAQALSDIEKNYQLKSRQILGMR

[15] = target: T6, Serine/threonine-protein kinase Nek2 (Homo sapiens); settings: at 1 µM
[16] = target: Serine/threonine-protein kinase Nek6 (Homo sapiens) (UniProt Q9HC98); settings: at 0.1 µM
[17] = target: Serine/threonine-protein kinase Nek6 (Homo sapiens) (UniProt Q9HC98); settings: at 1 µM
[18] = target: Serine/threonine-protein kinase Nek7 (Homo sapiens) (UniProt Q8TDX7); settings: at 0.1 µM
[19] = target: Serine/threonine-protein kinase Nek7 (Homo sapiens) (UniProt Q8TDX7); settings: at 1 µM
[20] = target: T7, Serine/threonine-protein kinase Nek9 (Homo sapiens) (UniProt Q8TD19); settings: at 0.1 µM;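 further: reported value is the mean percent inhibition of NEK9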
T7 sequence (whole entry): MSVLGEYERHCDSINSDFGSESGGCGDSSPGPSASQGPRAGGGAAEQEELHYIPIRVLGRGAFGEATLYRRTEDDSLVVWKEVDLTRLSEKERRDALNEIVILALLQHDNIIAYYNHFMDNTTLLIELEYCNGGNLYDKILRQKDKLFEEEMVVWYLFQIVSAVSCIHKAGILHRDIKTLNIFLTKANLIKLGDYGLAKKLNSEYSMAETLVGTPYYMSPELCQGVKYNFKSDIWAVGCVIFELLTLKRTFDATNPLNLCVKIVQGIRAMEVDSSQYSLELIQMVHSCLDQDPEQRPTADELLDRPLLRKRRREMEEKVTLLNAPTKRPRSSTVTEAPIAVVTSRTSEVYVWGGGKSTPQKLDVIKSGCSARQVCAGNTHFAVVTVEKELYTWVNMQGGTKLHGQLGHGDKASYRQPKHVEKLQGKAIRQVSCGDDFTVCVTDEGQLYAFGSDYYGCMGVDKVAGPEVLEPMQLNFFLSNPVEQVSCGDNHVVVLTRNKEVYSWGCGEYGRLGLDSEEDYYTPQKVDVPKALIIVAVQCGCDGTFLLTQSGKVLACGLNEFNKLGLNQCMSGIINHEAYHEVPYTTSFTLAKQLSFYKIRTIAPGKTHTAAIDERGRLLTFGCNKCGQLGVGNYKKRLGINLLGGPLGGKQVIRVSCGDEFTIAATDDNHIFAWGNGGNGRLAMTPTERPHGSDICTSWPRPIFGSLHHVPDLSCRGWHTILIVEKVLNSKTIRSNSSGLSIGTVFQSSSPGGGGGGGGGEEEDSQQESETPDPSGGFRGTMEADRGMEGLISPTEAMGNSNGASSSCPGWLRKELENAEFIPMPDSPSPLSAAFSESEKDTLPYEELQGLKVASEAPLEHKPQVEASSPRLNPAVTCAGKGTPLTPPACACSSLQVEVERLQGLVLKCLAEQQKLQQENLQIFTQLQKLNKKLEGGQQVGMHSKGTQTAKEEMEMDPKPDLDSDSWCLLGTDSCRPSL

Sequence of Casein kinase II subunit alpha (Homo sapiens) (P68400 whole entry, looked up): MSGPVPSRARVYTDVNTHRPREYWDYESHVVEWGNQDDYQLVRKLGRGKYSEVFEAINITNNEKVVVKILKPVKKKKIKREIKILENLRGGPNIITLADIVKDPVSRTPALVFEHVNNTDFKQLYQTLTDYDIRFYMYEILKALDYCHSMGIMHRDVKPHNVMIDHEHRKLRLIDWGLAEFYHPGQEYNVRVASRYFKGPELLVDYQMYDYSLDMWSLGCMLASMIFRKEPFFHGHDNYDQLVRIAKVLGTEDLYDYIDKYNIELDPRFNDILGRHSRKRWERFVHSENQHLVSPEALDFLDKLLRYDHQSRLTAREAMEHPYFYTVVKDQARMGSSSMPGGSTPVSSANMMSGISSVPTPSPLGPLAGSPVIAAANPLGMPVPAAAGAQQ
Sequence of Serine/threonine-protein kinase Nek6 (Homo sapiens) (Q9HC98 whole entry): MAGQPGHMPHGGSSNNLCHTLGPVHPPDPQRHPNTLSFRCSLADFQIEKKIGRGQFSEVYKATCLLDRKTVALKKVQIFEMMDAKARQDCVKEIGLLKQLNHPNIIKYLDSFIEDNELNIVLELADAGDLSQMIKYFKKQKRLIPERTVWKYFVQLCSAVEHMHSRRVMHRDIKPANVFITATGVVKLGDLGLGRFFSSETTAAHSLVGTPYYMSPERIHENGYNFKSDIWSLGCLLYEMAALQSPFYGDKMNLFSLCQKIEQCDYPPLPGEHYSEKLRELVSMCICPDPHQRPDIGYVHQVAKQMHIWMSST
Sequence of Serine/threonine-protein kinase Nek7 (Homo sapiens) (Q8TDX7 whole entry, looked up): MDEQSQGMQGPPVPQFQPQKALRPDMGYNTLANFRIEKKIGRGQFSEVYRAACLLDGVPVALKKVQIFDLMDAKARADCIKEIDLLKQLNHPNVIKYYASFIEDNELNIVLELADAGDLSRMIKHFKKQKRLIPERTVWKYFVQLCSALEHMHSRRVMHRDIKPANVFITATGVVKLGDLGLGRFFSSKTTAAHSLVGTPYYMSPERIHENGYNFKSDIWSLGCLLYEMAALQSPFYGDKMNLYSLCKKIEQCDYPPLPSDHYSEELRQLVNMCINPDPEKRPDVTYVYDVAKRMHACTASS
Sequence of Sphingosine kinase 1 (Homo sapiens) (Q9NYA1 whole entry): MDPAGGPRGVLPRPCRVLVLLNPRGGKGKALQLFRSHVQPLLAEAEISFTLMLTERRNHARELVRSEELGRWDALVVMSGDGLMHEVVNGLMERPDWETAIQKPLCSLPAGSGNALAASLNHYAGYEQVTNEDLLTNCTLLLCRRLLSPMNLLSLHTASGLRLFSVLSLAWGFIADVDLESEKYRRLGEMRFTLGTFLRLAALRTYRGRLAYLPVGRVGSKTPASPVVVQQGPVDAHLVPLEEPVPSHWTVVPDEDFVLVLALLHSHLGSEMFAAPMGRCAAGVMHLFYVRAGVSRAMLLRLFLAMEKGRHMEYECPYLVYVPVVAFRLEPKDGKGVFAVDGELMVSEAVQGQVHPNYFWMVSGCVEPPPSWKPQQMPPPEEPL

Row | SMILES | inhibition [1] [%] | inhibition [2] [%] | inhibition [3] [%] | inhibition [4] [%] | inhibition [5] [%] | inhibition [6] [%] | inhibition [7] [%] | inhibition [8] [%] | inhibition [9] [%] | inhibition [10] [%] | inhibition [11] [%] | inhibition [12] [%] | inhibition [13] [%] | inhibition [14] [%] | inhibition [15] [%] | inhibition [16] [%] | inhibition [17] [%] | inhibition [18] [%] | inhibition [19] [%] | inhibition [20] [%]
1 | COc1cc2ncn(-c3cc(OCCc4ccccc4)c(C(N)=O)s3)c2cc1OC | -2.62 | -3.06 | 0.29 | 1.36 | -0.04 | 6.65 | 1.12 | 3.03 | 0.18 | 2.79 | 2.69 | 1.71 | 1.3 | 2.3 | 4.49 | -0.94 | 1.69 | 3.01 | 2.45 | 1.66
2 | CCc1cccc(CC)c1/C=C/c1cncc(C(=O)NC)c1 | -1.72 | 0.98 | 1.95 | -0.28 | -1.26 | -2.82 | -5.51 | 4.86 | 2.91 | 1.34 | 3.78 | 1.27 | 1.92 | 3.4 | 3.05 | 0.31 | 0.68 | 2.82 | 2.39 | 8.92
